Reference: PubChem BioAssay (NCI)
About 83,000 compounds went through this panel and 20% of them were active in at least one assay; those are over-represented in the sample as a whole.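 Cell lines were cultured in 96-well plates, exposed to a single compound concentration, and assessed for percent growth 48 hours later.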 Unmarked numbers belong to inactive results. Active and inactive are the calls of the source.

These molecules were tested on NCI-H226 lung (assay: NCI-60 one-dose screen, 48 h (100 = growth as untreated, 0 = no growth, -100 = all killed)). Conditions: 10 µM unless noted.
Procedure: Growth inhibition of the NCI-H226 human Non-Small Cell Lung tumor cell line is measured as a screen for anti-cancer activity. Cells are grown in 96 well plates and exposed to the test compound for 48 hours. Compounds are tested at a single concentration, which is 10^-5 M for most compounds. The reported endpoint is percent growth (GI% or GIPRCNT), where numbers from 0 - 100% represent growth inhibition, and numbers from -100% - 0 represent cell death. For example, a value of 40 represents 60% growth inhibition. A value of 0 means no net growth occurred over the course of the experiment. A value of -40 indicates 40% of cells at the beginning of the experiment died by the end of the experiment. A value of -100 means all cells are dead at the end of the experiment.
NCI-60 Human Tumor Cell Lines Screen was performed using the standard one-dose NCI protocol, which is described in more detail at https://dtp.cancer.gov/discovery_development/nci-60/default.htm.
Compounds with GIPRCNT values below 10 were considered active. Activity score was based on GIPRCNT using the following formula: […]
Score is 0 for GIPRCNT values of 100 or above, 50 for GIPRCNT values of 0, and 100 for GIPRCNT values of -100.

SMILES	growth
CC(C)OP(=O)(CCC(=O)c1c[nH]c2ccccc12)OC(C)C	94%
COc1cc(N2CCC(N(C)C)CC2)ccc1Nc1ncc(Cl)c(Nc2ccccc2P(C)(C)=O)n1	-44.3% (active)
Cc1ccc(NC(=O)c2ccc(CN3CCN(C)CC3)cc2)cc1Nc1nc(-c2cccnc2)cs1	38.6%
Cc1cc([C@@H](C)Nc2ccccc2C(=O)O)c2nc(N3CCOCC3)cc(=O)n2c1	55.4%
CN1CC[C@@H](c2c(O)cc(O)c3c(=O)cc(-c4ccccc4Cl)oc23)[C@@H]1CO	7.7% (active)
O=C(c1ccc(F)c(F)c1Nc1ccc(I)cc1F)N1CC(O)([C@@H]2CCCCN2)C1	39.4%
CC(N)C(Cc1ccc(Cl)cc1)c1ccc(Cl)cc1 (stereo not given)	88.2%
c1cc(OCCN2CCCCC2)cc(-c2n[nH]c3ccc(-c4ncn[nH]4)cc23)c1	61.6%
CN(N)c1nc2sc3c(c2c(=O)[nH]1)CCCC3	101%
Cc1cnc(NC(=O)Nc2cc(Br)c(C)cc2OC[C@@H]2CNCCO2)cn1	51.2%
C=C1C(=O)O[C@H]2[C@H]1CC/C(C=Nc1c(N)cc(C(F)(F)F)cc1C(F)(F)F)=C\CC[C@@]1(C)O[C@@H]21	-53.1% (active)
CCOC(=O)C1=C(C)N=C2Sc3cccc(OC)c3N2[C@H]1c1ccccn1	84.9%
COc1ccc(-c2cc3c(oc2=O)-c2ccccc2OC3OC(C)=O)cc1 (stereo not given)	94.3%
NC1=Nc2ccccc2N(O)N1	98.2%
CC#CC(=O)N1CCC[C@H]1c1nc(-c2ccc(C(=O)Nc3ccccn3)cc2)c2c(N)nccn12	80.2%
CC(=O)C1CC(C)CCC1C(C)C (stereo not given)	105%
CCN1CCN(Cc2ccc(Cc3ncc(F)c(-c4cc(F)c5nc(C)n(C(C)C)c5c4)n3)nc2)CC1	34.3%
O=C(NOCCO)c1ccc2cncn2c1Nc1ccc(I)cc1F	56.7%
CCc1nc(C(N)=O)c(Nc2ccc(N3CCC(N4CCN(C)CC4)CC3)c(OC)c2)nc1NC1CCOCC1	38.2%
Cn1ccnc1C(=O)/C=C/c1ccc(CC(=O)Nc2ccc(C(F)(F)F)cc2)cc1	48.5%

SMILES	growth
Cc1cnc(Nc2ccc(OCCN3CCCC3)cc2)nc1Nc1cccc(S(=O)(=O)NC(C)(C)C)c1	-61.9% (active)
CO[C@H](C(=O)N[C@@H](CCCCNC(=O)OCc1ccccc1)C(=O)OC(C)(C)C)[C@@H]1Cc2cc3cc(OC4CC(OC5CC(O)C(O)C(C)O5)C(O)C(C)O4)c(C)c(O)c3c(O)c2C(=O)[C@H]1OC1CC(OC2CC(OC3CC(C)(O)C(O)C(C)O3)C(O)C(C)O2)C(O)C(C)O1 (stereo not given in full)	-75.5% (active)
N#CC1(C#N)C(c2cccs2)NC(c2cccs2)C1(C#N)C#N (stereo not given)	102%
COc1cc(-c2nc(C(=O)NCC(=O)O)nn2-c2ccc(Cl)cc2)cc(OC)c1OC	87.1%
COC(=O)CNC(=O)[C@@H](OC)[C@@H]1Cc2cc3cc(OC4CC(OC5CC(O)C(O)C(C)O5)C(O)C(C)O4)c(C)c(O)c3c(O)c2C(=O)[C@H]1OC1CC(OC2CC(OC3CC(C)(O)C(O)C(C)O3)C(O)C(C)O2)C(O)C(C)O1 (stereo not given in full)	-10% (active)
CCc1cnn2c(NCc3ccc[n+]([O-])c3)cc(N3CCCC[C@H]3CCO)nc12	-6.42% (active)
O=C1NC(=O)/C(=C/c2ccc3nccc(-c4ccncc4)c3c2)S1	-54.5% (active)
Cc1c(N)ccc(-c2ccc(N)c(C)c2S(=O)(=O)O)c1S(=O)(=O)O	111%
COc1ccc2c(OCc3nnc4ccc(-c5ccccc5)nn34)ccnc2c1	84.7% [2.5 µM]
O=C1/C(=C\c2cccc(OCCCCCOc3ccc(Cl)cc3)c2)N=C2SCCCN12	60.3%
CCCCn1c(C)nc2cc(Nc3nc(N4CCCCC4)nc4nc[nH]c34)ccc21	44.4%
Cc1cc2c(-c3nc4ccccn4c3Nc3cccc4ccccc34)c(O)c(O)cc2c(O)c1-c1c(C)cc2c(-c3nc4ccccn4c3Nc3cccc4ccccc34)c(O)c(O)cc2c1O	46.6%
Cc1[nH]n(C(N)=S)c(=O)c1N=Nc1ccc(S(=O)(=O)Nc2ccncn2)cc1	93.4%
CSc1nc2ncncc2[nH]1	92.5%
COc1cc(F)c(F)c(Nc2ccc(I)cc2F)c1NS(=O)(=O)C1(C[C@H](O)CO)CC1	41.3%
COc1ccc(-n2c(=O)c3ccccc3n(Cc3ccc(C(=O)NO)cc3)c2=O)cc1	31.8%
O=C1C=CC2(NN=C(c3ccccc3)N2c2cccc(Cl)c2)c2cccc(O)c21 (stereo not given)	85.6%
COc1cc2cc(NCc3ccc(Cl)cc3)nc(C)c2cc1OC	35.5%
COC(=O)[C@]12CC[C@@H](C)[C@H](C)[C@@H]1C1=CC[C@@H]3[C@@]4(C)C(C#N)=CC(C)=C4CC[C@@]3(C)[C@]1(C)CC2	82.7%
C=C1C(=O)O[C@H]2[C@H]1CC/C(Cn1cc(-c3cc(C)c(C)cc3C)nn1)=C\CC[C@@]1(C)O[C@@H]21	-65.2% (active)
